# Measurements taken from PMC7862700, “An all-to-all approach to the identification of sequence-specific readers for epigenetic DNA modifications on cytosine”.
# Tests used:
# Test in all cases: DAPPL (digital affinity profiling via proximity ligation, sequencing); 10 mM Tris-HCl pH 7.5, 50 mM NaCl, 1 mM DTT, 4% glycerol, room temperature, 30 min; GST-TFs on glutathione beads, 16-mer random dsDNA library, 0.1% formaldehyde crosslink after washing; high values mean tight binding
# [1] = target: T1, FEV (Homo sapiens, UniProt Q99581 1-238); details: protein: recombinant; tags: N-terminal GST; dsDNA, one strand shown
# T1 sequence: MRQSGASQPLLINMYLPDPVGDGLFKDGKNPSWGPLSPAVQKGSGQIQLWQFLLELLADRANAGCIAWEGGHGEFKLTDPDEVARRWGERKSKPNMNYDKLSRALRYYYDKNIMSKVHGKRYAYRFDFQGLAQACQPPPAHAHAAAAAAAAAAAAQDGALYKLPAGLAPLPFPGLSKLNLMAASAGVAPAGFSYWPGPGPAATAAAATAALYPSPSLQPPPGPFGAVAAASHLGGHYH
# How it was run: (§1)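 Yeast served to express human transcription factors as GST fusions, which were then captured on glutathione beads and labelled with DNA barcodes. Pooled with a tag-only sample, they were incubated with 200 nmole of a 16-mer random double-stranded DNA library for 30 min at room temperature in Tris/NaCl/DTT/glycerol buffer, washed, crosslinked with 0.1% formaldehyde, ligated by proximity, amplified by PCR and sequenced. Dividing each hexamer's read frequency for a factor by its frequency for the tag-only sample gives the binding signal.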
# [2] = target: ETV5 (Homo sapiens, UniProt P41161 1-510); details: protein: recombinant; tags: N-terminal GST; dsDNA, one strand shown
# How it was run: as §1
# [3] = target: HSF1 (Homo sapiens, UniProt Q00613 1-529); details: protein: recombinant; tags: N-terminal GST; chain copies: 3; dsDNA, one strand shown
# How it was run: as §1
# [4] = target: T2, SPIC (Homo sapiens, UniProt Q8N5J4 1-248); details: protein: recombinant; tags: N-terminal GST; dsDNA, one strand shown
# T2 sequence: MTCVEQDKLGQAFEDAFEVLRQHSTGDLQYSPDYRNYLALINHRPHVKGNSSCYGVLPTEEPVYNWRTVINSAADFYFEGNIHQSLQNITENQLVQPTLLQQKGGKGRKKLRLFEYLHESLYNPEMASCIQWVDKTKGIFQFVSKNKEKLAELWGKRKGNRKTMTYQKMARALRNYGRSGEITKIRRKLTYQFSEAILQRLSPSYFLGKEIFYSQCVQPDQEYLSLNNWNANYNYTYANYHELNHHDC
# How it was run: as §1
# [5] = target: ELF4 (Homo sapiens, UniProt Q99607 1-663); details: protein: recombinant; tags: N-terminal GST; dsDNA, one strand shown
# How it was run: as §1
# [6] = target: T3, ELK4 (Homo sapiens, UniProt P28324-2 1-405); details: protein: recombinant; tags: N-terminal GST; dsDNA, one strand shown
# T3 sequence: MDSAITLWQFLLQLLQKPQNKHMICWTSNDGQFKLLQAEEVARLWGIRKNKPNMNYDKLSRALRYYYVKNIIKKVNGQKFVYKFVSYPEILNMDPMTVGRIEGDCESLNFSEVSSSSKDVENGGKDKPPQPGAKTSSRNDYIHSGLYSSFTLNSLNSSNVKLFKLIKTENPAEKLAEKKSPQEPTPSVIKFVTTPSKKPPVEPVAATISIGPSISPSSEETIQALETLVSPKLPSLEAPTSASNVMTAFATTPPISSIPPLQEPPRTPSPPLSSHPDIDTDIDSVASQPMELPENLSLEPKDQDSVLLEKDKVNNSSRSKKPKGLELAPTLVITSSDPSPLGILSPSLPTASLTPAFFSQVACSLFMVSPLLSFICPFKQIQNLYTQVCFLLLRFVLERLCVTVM
# How it was run: as §1
# [7] = target: T4, ETV2 (Homo sapiens, UniProt O00321 1-342); details: protein: recombinant; tags: N-terminal GST; dsDNA, one strand shown
# T4 sequence: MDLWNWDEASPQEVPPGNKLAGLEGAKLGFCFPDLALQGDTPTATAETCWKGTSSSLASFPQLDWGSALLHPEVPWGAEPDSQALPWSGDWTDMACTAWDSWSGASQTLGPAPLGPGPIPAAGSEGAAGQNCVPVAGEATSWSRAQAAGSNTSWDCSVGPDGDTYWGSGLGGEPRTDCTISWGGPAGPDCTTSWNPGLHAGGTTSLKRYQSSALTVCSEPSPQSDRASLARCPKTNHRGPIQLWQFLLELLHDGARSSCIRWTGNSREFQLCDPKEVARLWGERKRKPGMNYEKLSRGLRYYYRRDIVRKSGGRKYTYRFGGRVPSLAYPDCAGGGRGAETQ
# How it was run: as §1
# [8] = target: CRX (Homo sapiens, UniProt O43186 1-299); details: protein: recombinant; tags: N-terminal GST; dsDNA, one strand shown
# How it was run: as §1
# [9] = target: ETV1 (Homo sapiens, UniProt P50549 1-477); details: protein: recombinant; tags: N-terminal GST; dsDNA, one strand shown
# How it was run: as §1
# [10] = target: T5, ERF (Homo sapiens, UniProt P50548 1-548); details: protein: recombinant; tags: N-terminal GST; dsDNA, one strand shown
# T5 sequence: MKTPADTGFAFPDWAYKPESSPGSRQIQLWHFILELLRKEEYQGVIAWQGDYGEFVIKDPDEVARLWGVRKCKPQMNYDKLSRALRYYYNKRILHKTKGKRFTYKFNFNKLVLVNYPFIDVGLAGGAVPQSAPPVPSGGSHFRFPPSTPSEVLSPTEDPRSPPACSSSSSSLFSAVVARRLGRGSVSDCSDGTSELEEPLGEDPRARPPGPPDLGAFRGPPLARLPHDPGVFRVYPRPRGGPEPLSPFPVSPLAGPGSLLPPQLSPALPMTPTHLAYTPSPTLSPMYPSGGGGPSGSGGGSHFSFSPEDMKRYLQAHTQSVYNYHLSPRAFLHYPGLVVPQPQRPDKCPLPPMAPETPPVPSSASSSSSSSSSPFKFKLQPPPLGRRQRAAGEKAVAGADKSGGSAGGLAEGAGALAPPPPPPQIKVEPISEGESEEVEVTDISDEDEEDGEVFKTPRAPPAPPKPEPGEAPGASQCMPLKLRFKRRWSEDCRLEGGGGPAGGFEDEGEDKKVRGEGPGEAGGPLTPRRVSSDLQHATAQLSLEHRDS
# How it was run: as §1
# [11] = target: T6, ETV3L (Homo sapiens, UniProt Q6ZN32 1-361); details: protein: recombinant; tags: N-terminal GST; dsDNA, one strand shown
# T6 sequence: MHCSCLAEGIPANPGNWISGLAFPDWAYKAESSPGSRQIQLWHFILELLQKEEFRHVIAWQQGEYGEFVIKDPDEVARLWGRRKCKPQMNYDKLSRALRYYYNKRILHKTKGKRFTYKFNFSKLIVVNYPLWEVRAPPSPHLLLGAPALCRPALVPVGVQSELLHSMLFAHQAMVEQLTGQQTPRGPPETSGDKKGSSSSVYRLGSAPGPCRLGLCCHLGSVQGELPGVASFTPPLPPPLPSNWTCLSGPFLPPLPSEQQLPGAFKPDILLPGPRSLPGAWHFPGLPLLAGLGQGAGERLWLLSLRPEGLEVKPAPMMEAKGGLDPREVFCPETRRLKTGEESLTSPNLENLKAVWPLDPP
# How it was run: as §1
# [12] = target: T7, ETS2 (Homo sapiens, UniProt P15036 1-469); details: protein: recombinant; tags: N-terminal GST; dsDNA, one strand shown
# T7 sequence: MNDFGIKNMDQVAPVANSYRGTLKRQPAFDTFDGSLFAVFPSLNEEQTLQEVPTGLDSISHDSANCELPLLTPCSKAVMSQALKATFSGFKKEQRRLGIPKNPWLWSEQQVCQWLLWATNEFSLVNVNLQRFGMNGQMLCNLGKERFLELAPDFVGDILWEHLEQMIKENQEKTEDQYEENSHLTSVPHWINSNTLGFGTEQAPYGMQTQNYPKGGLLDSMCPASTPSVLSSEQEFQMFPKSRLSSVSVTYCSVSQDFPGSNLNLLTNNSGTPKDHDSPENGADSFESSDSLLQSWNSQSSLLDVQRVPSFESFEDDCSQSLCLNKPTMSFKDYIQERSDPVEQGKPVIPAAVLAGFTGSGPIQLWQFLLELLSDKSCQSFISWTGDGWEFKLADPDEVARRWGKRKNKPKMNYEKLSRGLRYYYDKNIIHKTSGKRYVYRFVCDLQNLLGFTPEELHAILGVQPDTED
# How it was run: as §1
# [13] = target: T8, SPDEF (Homo sapiens, UniProt O95238 1-335); details: protein: recombinant; tags: N-terminal GST; dsDNA, one strand shown
# T8 sequence: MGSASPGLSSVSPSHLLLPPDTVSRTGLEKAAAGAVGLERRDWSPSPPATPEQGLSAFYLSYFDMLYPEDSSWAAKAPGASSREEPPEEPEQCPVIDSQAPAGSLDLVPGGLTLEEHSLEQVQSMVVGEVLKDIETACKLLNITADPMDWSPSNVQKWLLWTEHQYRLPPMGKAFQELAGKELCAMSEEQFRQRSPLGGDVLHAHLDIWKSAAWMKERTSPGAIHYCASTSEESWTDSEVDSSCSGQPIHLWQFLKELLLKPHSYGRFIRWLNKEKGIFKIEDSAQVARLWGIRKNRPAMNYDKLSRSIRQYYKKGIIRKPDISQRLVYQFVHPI
# How it was run: as §1
# [14] = target: T9, ETV7 (Homo sapiens, UniProt Q9Y603 1-341); details: protein: recombinant; tags: N-terminal GST; dsDNA, one strand shown
# T9 sequence: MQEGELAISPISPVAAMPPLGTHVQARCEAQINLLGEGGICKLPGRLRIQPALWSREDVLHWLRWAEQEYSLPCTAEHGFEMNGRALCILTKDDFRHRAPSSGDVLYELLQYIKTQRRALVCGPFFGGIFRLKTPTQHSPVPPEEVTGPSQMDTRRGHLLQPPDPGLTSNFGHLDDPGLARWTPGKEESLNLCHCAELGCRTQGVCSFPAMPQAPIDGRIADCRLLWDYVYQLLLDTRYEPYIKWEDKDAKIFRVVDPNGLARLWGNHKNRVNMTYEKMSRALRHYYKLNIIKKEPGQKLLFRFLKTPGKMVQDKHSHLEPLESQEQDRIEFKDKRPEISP
# How it was run: as §1
# [15] = target: T10, ELF5 (Homo sapiens, UniProt Q9UKW6-2 1-255); details: protein: recombinant; tags: N-terminal GST; dsDNA, one strand shown
# T10 sequence: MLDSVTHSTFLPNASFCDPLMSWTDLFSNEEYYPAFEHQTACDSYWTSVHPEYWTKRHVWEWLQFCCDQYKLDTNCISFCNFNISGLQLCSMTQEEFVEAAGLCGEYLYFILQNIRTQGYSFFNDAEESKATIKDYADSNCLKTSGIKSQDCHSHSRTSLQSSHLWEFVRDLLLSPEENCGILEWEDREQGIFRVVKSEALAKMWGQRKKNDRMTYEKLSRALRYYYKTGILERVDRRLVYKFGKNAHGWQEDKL
# How it was run: as §1
# [16] = target: T11, ETV3 (Homo sapiens, UniProt P41162-2 1-143); details: protein: recombinant; tags: N-terminal GST; dsDNA, one strand shown
# T11 sequence: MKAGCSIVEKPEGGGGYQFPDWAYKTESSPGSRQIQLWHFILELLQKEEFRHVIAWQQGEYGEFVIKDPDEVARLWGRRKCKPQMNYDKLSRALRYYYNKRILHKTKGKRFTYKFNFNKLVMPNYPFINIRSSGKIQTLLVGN
# How it was run: as §1
# [17] = target: ETV6 (Homo sapiens, UniProt P41212 1-452); details: protein: recombinant; tags: N-terminal GST; dsDNA, one strand shown
# How it was run: as §1
# ETV6, sequence (P41212 whole entry): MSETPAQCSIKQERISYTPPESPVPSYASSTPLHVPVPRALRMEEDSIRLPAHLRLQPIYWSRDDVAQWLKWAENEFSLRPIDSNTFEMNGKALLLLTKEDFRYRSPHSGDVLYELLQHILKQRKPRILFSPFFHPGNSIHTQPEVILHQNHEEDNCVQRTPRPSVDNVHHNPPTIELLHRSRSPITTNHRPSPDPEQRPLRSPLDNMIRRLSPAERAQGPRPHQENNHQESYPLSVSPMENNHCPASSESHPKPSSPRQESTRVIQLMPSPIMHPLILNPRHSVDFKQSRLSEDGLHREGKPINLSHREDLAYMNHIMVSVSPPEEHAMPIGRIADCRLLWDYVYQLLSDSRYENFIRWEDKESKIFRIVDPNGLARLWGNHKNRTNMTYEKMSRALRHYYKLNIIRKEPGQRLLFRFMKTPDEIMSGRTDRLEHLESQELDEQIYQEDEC
# ETV1, sequence (P50549 whole entry): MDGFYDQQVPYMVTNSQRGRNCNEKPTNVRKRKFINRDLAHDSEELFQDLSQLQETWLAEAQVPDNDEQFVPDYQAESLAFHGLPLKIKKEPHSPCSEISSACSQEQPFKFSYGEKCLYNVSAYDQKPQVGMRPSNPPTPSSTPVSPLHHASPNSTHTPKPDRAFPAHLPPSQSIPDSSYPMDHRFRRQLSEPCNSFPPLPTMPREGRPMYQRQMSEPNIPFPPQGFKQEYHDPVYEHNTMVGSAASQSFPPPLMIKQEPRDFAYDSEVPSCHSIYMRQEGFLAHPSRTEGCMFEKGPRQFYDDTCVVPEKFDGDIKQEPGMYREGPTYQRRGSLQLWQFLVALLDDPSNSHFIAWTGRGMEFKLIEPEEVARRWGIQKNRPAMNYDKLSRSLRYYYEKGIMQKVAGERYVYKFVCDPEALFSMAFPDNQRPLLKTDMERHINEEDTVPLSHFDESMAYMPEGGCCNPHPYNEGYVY
# HSF1, sequence (Q00613 whole entry): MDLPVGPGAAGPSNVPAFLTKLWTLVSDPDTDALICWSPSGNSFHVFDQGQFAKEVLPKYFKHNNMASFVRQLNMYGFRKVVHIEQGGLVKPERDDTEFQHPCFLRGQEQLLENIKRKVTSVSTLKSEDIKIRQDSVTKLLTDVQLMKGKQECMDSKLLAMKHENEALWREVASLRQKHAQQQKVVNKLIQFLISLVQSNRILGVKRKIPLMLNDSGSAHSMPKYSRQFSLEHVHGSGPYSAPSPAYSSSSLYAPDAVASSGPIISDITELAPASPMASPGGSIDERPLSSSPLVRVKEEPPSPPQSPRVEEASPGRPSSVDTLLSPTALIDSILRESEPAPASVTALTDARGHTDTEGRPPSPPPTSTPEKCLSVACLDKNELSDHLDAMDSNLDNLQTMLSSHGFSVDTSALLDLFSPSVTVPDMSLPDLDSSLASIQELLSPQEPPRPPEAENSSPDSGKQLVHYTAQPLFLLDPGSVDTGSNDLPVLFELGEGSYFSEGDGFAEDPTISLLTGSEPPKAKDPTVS
# CRX, sequence (O43186 whole entry): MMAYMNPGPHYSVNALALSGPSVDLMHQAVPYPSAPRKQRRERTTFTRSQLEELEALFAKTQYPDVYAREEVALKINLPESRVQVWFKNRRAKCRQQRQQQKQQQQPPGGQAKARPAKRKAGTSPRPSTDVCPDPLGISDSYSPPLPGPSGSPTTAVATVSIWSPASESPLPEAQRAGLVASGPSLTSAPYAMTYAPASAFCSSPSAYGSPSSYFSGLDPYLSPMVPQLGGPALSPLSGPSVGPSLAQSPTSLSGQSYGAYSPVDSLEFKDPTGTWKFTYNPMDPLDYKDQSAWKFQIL
# ETV5, sequence (P41161 whole entry): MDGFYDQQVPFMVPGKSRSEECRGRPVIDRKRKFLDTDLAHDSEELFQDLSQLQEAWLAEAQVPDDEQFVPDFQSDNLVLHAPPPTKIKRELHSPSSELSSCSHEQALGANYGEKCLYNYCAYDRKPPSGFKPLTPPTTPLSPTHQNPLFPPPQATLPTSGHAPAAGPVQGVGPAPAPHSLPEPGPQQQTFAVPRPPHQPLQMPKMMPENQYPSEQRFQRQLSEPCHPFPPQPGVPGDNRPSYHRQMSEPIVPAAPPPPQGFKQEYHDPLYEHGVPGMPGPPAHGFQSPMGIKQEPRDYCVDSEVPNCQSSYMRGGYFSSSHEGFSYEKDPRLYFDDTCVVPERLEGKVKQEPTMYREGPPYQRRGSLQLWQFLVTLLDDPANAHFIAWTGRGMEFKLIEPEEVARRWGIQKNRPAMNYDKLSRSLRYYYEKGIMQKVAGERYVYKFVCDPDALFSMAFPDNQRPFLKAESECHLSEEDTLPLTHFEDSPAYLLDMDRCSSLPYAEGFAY
# ELF4, sequence (Q99607 whole entry): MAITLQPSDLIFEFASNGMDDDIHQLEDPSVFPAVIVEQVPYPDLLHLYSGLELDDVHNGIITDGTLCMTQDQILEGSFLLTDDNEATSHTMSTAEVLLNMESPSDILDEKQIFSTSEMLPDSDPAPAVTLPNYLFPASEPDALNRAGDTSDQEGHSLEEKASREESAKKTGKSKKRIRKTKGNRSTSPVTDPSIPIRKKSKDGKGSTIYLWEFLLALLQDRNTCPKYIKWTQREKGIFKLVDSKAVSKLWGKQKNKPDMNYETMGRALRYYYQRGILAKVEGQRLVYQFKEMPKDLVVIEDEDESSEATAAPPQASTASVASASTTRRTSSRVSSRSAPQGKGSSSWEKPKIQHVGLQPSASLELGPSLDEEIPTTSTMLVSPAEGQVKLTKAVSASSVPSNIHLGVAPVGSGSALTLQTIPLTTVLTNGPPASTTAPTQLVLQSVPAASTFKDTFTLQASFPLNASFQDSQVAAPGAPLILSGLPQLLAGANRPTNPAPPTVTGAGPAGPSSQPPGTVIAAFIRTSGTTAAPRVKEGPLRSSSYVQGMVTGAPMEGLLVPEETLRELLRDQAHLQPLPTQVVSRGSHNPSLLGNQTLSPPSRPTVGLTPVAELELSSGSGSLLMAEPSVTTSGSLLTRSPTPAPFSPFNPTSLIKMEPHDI
sequence,measurement,setting,value
GCCTAT,binding signal,[1],"1.16 fold enrichment (6-mer frequency, TF over GST control)"
same,binding signal,[2],"1.3 fold enrichment (6-mer frequency, TF over GST control)"
same,binding signal,[3],"1.07 fold enrichment (6-mer frequency, TF over GST control)"
same,binding signal,[4],"1.12 fold enrichment (6-mer frequency, TF over GST control)"
same,binding signal,[5],"1.18 fold enrichment (6-mer frequency, TF over GST control)"
same,binding signal,[6],"1.31 fold enrichment (6-mer frequency, TF over GST control)"
same,binding signal,[7],"1.2 fold enrichment (6-mer frequency, TF over GST control)"
same,binding signal,[8],"1.3 fold enrichment (6-mer frequency, TF over GST control)"
same,binding signal,[9],"1.09 fold enrichment (6-mer frequency, TF over GST control)"
same,binding signal,[10],"1.23 fold enrichment (6-mer frequency, TF over GST control)"
same,binding signal,[11],"1.28 fold enrichment (6-mer frequency, TF over GST control)"
same,binding signal,[12],"1.09 fold enrichment (6-mer frequency, TF over GST control)"
same,binding signal,[13],"1.27 fold enrichment (6-mer frequency, TF over GST control)"
same,binding signal,[14],"1.24 fold enrichment (6-mer frequency, TF over GST control)"
same,binding signal,[15],"1.15 fold enrichment (6-mer frequency, TF over GST control)"
same,binding signal,[16],"1.21 fold enrichment (6-mer frequency, TF over GST control)"
same,binding signal,[17],"1.19 fold enrichment (6-mer frequency, TF over GST control)"
